Data reported in PubChem BioAssay (EPA / NIEHS).
The source made the active and inactive calls. How the source made its calls: active means hit-call score of the fitted dose curve at least 0.9, where 1 is the maximum; inactive means score below 0.9.

What was measured:
Settings in all cases: mRNA level, 48 h; actives raise or lower the signal
[1] = read-out: Pro-epidermal growth factor (Homo sapiens) (UniProt P01133); assay: LTEA_HepaRG_EGF: Life Technologies and Expression Analysis (LTEA) Assay for Epidermal growth factor (EGF) using HepaRG (AID 2283489)
Outline: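 Concentration-response mRNA assay: HepaRG cells dosed 48 h (max 100 uM, 0.5% DMSO), EGF measured by qRT-PCR and normalized to ACTB/GAPDH/POLR2A.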

[2] = read-out: Early growth response protein 1 (EGR1) transcription factor, EGR1 (gene 1958); assay: LTEA_HepaRG_EGR1: Life Technologies and Expression Analysis (LTEA) Assay for Early growth response protein 1 (EGR1) transcription factor using HepaRG (AID 2283490)
Outline: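 Differentiated HepaRG cells in serum-free induction medium exposed 48 hours, duplicate, to 8 half-log concentrations up to 100 uM in 0.5% DMSO. EGR1 mRNA measured by TaqMan qRT-PCR, normalized to ACTB, GAPDH, POLR2A; bidirectional fit versus DMSO.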

[3] = read-out: Ezrin (EZR), EZR (gene 7430); assay: LTEA_HepaRG_EZR: Life Technologies and Expression Analysis (LTEA) Assay for Ezrin (EZR) using HepaRG (AID 2283491)
Outline: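 Read-out is EZR transcript level by qRT-PCR, normalized to three housekeeping genes and fitted bidirectionally against the DMSO control. Human HepaRG cells received test chemicals for 48 h at eight half-log concentrations up to 100 uM in 0.5% DMSO.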

[4] = read-out: Cytochrome P450 3A7 (Homo sapiens) (UniProt P24462); assay: LTEA_HepaRG_CYP3A7: Life Technologies and Expression Analysis (LTEA) Assay for CYP3A7 using HepaRG (AID 2283492)
Outline: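 qRT-PCR of CYP3A7 in HepaRG lysates after 48 h treatment; concentration-response (8 points, max 100 uM) analysed bidirectionally relative to 0.5% DMSO controls.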

CYP3A5 (gene 1577) = assay: LTEA_HepaRG_CYP3A5: Life Technologies and Expression Analysis (LTEA) Assay for CYP3A5 using HepaRG (AID 2283493)
Outline: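 Differentiated HepaRG cells in serum-free induction medium were dosed 48 h with test chemicals (8-point half-log series, top 100 uM, 0.5% DMSO, duplicate). CYP3A5 mRNA measured by qRT-PCR, normalized to ACTB, GAPDH, POLR2A; bidirectional fit versus DMSO.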

[5] = read-out: Fatty Acid-Binding Protein 1 (FABP1), FABP1 (gene 2168); assay: LTEA_HepaRG_FABP1: Life Technologies and Expression Analysis (LTEA) Assay for Fatty Acid-Binding Protein 1 (FABP1) using HepaRG (AID 2283494)
Outline: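 Differentiated human HepaRG cells exposed 48 h in serum-free induction medium to eight half-log concentrations up to 100 uM (0.5% DMSO), duplicate. FABP1 mRNA by qRT-PCR, normalised to ACTB, GAPDH, POLR2A; bidirectional fitting against DMSO.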

[6] = read-out: Cytochrome P450 4A22 (Homo sapiens) (UniProt Q5TCH4); assay: LTEA_HepaRG_CYP4A22: Life Technologies and Expression Analysis (LTEA) Assay for Cytochrome P450 4A22 (CYP4A22) using HepaRG (AID 2283495)
Outline: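 Concentration-response (8 points, max 100 uM, 0.5% DMSO) in human HepaRG liver cells after 48 h exposure. CYP4A22 mRNA by TaqMan qRT-PCR with housekeeping-gene normalization.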

[7] = read-out: Cytochrome P450 7A1 (Homo sapiens) (UniProt P22680); assay: LTEA_HepaRG_CYP7A1: Life Technologies and Expression Analysis (LTEA) Assay for Cytochrome P450 7A1 (CYP7A1) using HepaRG (AID 2283496)
Outline: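 Gene expression endpoint in human HepaRG liver cells treated for 48 h with test chemicals (up to 100 uM, 0.5% DMSO). Values come from bidirectional concentration-response fitting versus DMSO.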

[8] = read-out: Glutathione S-Transferase (GSTA2), GSTA2 (gene 2939); assay: LTEA_HepaRG_GSTA2: Life Technologies and Expression Analysis (LTEA) Assay for Glutathione S-Transferase (GSTA2) using HepaRG (AID 2283497)
Outline: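 Differentiated human HepaRG cells were exposed in duplicate for 48 h in serum-free induction medium, 8 points from 100 uM top in half-log steps, 0.5% DMSO. GSTA2 mRNA was measured by TaqMan qRT-PCR, normalized to ACTB, GAPDH and POLR2A; bidirectional fit versus DMSO.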

[9] = read-out: Glutamate-cysteine ligase catalytic (GCLC), GCLC (gene 2729); assay: LTEA_HepaRG_GCLC: Life Technologies and Expression Analysis (LTEA) Assay for Glutamate-cysteine ligase catalytic (GCLC) using HepaRG (AID 2283498)
Outline: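 Differentiated HepaRG cells exposed 48 h in serum-free induction medium, eight-point half-log series topping at 100 uM in 0.5% DMSO, duplicates. GCLC mRNA by qRT-PCR normalized to ACTB, GAPDH and POLR2A, fitted bidirectionally versus DMSO.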

Measured: AC50

Cytochrome P450 3A7 (Homo sapiens), sequence (P24462 whole entry, looked up): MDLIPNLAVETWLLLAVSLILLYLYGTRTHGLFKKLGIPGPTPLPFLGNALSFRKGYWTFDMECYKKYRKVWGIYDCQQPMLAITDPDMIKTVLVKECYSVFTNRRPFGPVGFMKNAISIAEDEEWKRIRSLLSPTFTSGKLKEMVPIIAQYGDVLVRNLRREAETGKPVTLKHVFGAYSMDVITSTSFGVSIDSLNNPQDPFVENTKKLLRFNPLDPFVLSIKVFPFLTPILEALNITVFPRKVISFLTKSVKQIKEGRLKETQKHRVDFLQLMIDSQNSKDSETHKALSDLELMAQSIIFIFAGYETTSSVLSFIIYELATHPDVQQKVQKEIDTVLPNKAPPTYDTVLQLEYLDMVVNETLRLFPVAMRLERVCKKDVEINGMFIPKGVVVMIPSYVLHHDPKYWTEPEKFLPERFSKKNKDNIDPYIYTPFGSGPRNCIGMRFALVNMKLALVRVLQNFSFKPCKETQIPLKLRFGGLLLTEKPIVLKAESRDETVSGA

CCOC(=O)CCC(=O)OCC
inactive: all assays above

CN1CCCC1=O
inactive: all assays above

COc1cc(S(=O)(=O)O)c(C)cc1N=Nc1c(O)ccc2cc(S(=O)(=O)O)ccc12
inactive: all assays above

COCCOC[C@H](CC1(C(=O)NC2CCC(C(=O)O)CC2)CCCC1)C(=O)Oc1ccc2c(c1)CCC2 (some centres not stated)
inactive: all assays above

COc1ccc(S(=O)(=O)N2C(=O)[C@@](c3ccccc3OC)(N3C[C@H](O)C[C@H]3C(=O)N(C)C)c3cc(Cl)ccc32)c(OC)c1
active: [2] 81.1 µM | [3] 11.5 µM | [4] 30.4 µM | CYP3A5 (gene 1577) 13.2 µM | [5] 26.9 µM | [6] 15.8 µM | [7] 21 µM | [8] 25 µM | [9] 13 µM
inactive: [1]

Cc1ccc(C(C)C)c(O)c1
inactive: all assays above

OC[C@@H](O)[C@@H](O)[C@H](O)[C@H](O)CO
inactive: all assays above

COCCOCCOC
active: [1] 1.09 µM | [9] 2.1 µM
inactive: all other assays above

CNC(=O)[C@H]1O[C@@H](n2cnc3c(NCc4cc(Cl)ccc4OCc4cc(C)no4)ncnc32)[C@H](O)[C@@H]1N
inactive: all assays above

Cc1oc(-c2ccccc2)nc1CCOc1cccc2c1ccn2CCC(=O)O
active: [2] 4.76 µM | [3] 9.92 µM | [4] 11.4 µM | [5] 87.6 µM | [6] 85.2 µM | [7] 82.3 µM | [8] 81.5 µM | [9] 50 µM
inactive: [1] | CYP3A5 (gene 1577)

CCCCCCOCCO
inactive: all assays above

O=C(OCCCCCOC(=O)c1ccccc1)c1ccccc1
active: [1] 2.17 µM | [4] 2.31 µM | [6] 2.98 µM | [9] 0.543 µM
inactive: all other assays above

Cc1ccc(C)c(O)c1C
inactive: all assays above

O=C(O)CCCCC(=O)O
inactive: all assays above

FC(F)(F)C(F)(F)C(F)(F)C(F)(F)C(F)(F)C(F)(F)CCI
inactive: all assays above

C=CCc1ccc(O)c(OC)c1
inactive: all assays above

CCCCCCCCCCCCCO
inactive: all assays above

Cc1nc(C)nc(N2C[C@@H](C)N(c3ccnc([C@@H](C)O)n3)[C@@H](C)C2)n1
active: [4] 13.8 µM | [6] 0.682 µM | [8] 25 µM
inactive: all other assays above

CCOC(=O)C(C)(C)Oc1ccc(Cl)cc1
active: [6] 25.7 µM
inactive: all other assays above

CC1(C)NC(=O)NC1=O
inactive: all assays above

CC(C)(C)c1cc(O)c(C(C)(C)C)cc1O
inactive: [1] | [3] | [9]
active: [2] 50 µM | [5] 94.3 µM | [8] 77.8 µM

CC(=O)OC/C=C(\C)CCC=C(C)C
inactive: all assays above

CC(C)c1ccc(C(=O)N=C(N)N)cc1S(C)(=O)=O
active: [1] 0.69 µM | [2] 0.337 µM | [4] 0.74 µM | [6] 8.37 µM | [9] 0.336 µM
inactive: [3] | CYP3A5 (gene 1577) | [5] | [7] | [8]

Cc1cccc(Nc2cc(Cl)nc(SCC(=O)O)n2)c1C
active: [5] 16.7 µM | [6] 16.7 µM | [7] 19.5 µM
not listed: [4]
inactive: all other assays above

NS(=O)(=O)c1cc2c(cc1Cl)NCNS2(=O)=O
inactive: all assays above

COc1ccc2c(c1)c(CC(=O)O)c(C)n2C(=O)c1ccc(Cl)cc1
inactive: all assays above

COc1cc(C=O)ccc1O
inactive: all assays above

Nc1ccc(S(=O)(=O)c2ccc(N)cc2)cc1
not listed: [1]
inactive: all other assays above

O=[N+]([O-])C(CO)(CO)CO
inactive: all assays above

O=c1c(O)c(-c2ccc(O)c(O)c2)oc2cc(O)cc(O)c12
not listed: [4]
inactive: all other assays above

Cc1c(C(=O)O)c(O)cc2c1C(=O)c1c(O)c([C@@H]3O[C@H](CO)[C@@H](O)[C@H](O)[C@H]3O)c(O)c(O)c1C2=O
inactive: all assays above

Nc1ccccc1N
inactive: [1] | [3]
active: [2] 30 µM | CYP3A5 (gene 1577) 51.3 µM | [5] 72.6 µM | [6] 64.6 µM | [7] 79.9 µM | [8] 74.9 µM | [9] 86.4 µM

Cc1cccc([N+](=O)[O-])c1C
inactive: all assays above

CCCCC(CC)COC(=O)CC(C(=O)OCC(CC)CCCC)S(=O)(=O)O (configuration not stated)
inactive: [1] | [3] | [6]
active: [2] 85.5 µM | CYP3A5 (gene 1577) 82.9 µM | [5] 91.6 µM | [7] 92 µM | [8] 82.2 µM | [9] 94.6 µM

CCCCCCCCCCCCCCCCCC(=O)O
inactive: all assays above

COc1cc(-c2nc(NC(=O)c3cc4cc(C)cc(C)c4n3CC(=O)O)sc2CCC2CCCCC2)c(OC)cc1Cl
active: [1] 29.1 µM | [2] 42.2 µM | [3] 19.8 µM | [4] 7.24 µM | CYP3A5 (gene 1577) 9.6 µM | [5] 4.12 µM | [6] 6.57 µM | [7] 4.44 µM | [8] 7.06 µM | [9] 14 µM

C[C@]12C=CC(=O)C=C1CC[C@@H]1[C@@H]2C(=O)C[C@@]2(C)[C@H]1CC[C@]2(O)C(=O)CO
inactive: [1] | [2] | [3] | [5] | [8] | [9]

Cc1ccc(C)c(C)c1
inactive: all assays above

CCCCCCC(=O)OCC
inactive: all assays above

CNCc1cc(F)ccc1Oc1ccc(Cl)c(Cl)c1
inactive: [3] | CYP3A5 (gene 1577) | [9]
active: [1] 79.4 µM | [2] 83 µM | [4] 77.5 µM | [5] 84 µM | [6] 74.9 µM | [7] 85.1 µM | [8] 92.7 µM

C[Si]1(C)O[Si](C)(C)O[Si](C)(C)O[Si](C)(C)O1
inactive: all assays above

Cc1ccc2ncccc2c1
inactive: all assays above

Oc1ccc2c(c1)OC[C@@H](N1CCC(O)(c3ccc(F)cc3)CC1)[C@H]2O
inactive: all assays above

CCCCCCCCCCCC(=O)OC
inactive: all assays above
